# Compounds with a hit are over-represented: about 3.1% of the library has one in this group of screens.
# Statin myotox sup – suppressors of statin myotoxicity in C2C12 myotubes, primary screen, cell-based, single point, plate reader; C2C12 myotubes + simvastatin, ATP luminescence, 48 h; scaled: DMSO 0, geranylgeraniol control 100; hit rate 0.78% among 330,000; rescue of ATP level, % at 7.49 µM;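 active = mean ATP rescue above about 67%, or every replicate alone reaching that limit, limit read from the data, passing the limit was not always enough; inconclusive = no clear call, values can overlap the other calls; inactive = mean under the limit and some replicate under it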;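 also: myotubes were challenged with 10 µM simvastatin during compound exposure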
# esBAF inh – Bmi1 luciferase reporter increase in mESCs, primary screen, esBAF inhibitor project, mouse ES cells, Bmi1 luciferase knock-in, single point | 24 h; 100% = twice the neutral-well signal | reporter increase, % at 12.5 µM | hit rate 2% among 350,000; in the data active = activation above about 40%; inconclusive = no clear call, values can overlap the other calls;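 also: 0% = median of the plate's neutral control wells and 100% = double that signal; a rise in the Bmi1 reporter signal indicates esBAF inhibition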
# Rtt109 Vps75 – inhibitors of C. albicans Rtt109/Vps75 HAT, primary screen, biochemical, ThioGlo CoA-SH fluorescence, plate reader. purified Rtt109/Vps75, 4 h. inhibition, % at 34.9 µM. Histone acetyltransferase RTT109 (Candida albicans (strain SC5314 / ATCC MYA-2876)), …. hit rate 0.16% among 330,000;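 active = inhibition of at least 50% in every replicate; inconclusive = best replicate reaches 50% inhibition but some replicates fall short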
# Target sequence (Q5AAJ8 whole entry, looked up): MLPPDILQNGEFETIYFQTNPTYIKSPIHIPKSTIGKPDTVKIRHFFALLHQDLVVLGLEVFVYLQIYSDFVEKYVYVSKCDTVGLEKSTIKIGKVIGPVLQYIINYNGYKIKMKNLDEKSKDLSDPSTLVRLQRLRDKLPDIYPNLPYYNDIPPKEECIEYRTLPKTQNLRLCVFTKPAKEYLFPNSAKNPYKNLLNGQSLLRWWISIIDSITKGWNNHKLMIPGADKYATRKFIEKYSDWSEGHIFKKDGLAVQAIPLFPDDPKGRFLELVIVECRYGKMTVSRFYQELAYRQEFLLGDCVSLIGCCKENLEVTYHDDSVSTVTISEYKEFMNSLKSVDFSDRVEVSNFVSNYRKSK
# Wnt act – Wnt/beta-catenin pathway activators, primary screen, cell-based, plate reader, single point; activation, % at 9.35 µM; AID 743398, 2014; hit rate 1.2% among 300,000; Wnt/beta-catenin reporter cell assay, activator; in the data active = activation above about 30%, passing the limit was not always enough; inconclusive = no clear call, values can overlap the other calls;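 also: 0% = neutral control wells and 100% = positive control wells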
# MITF act – activators of MITF-driven TRPM1 promoter reporter, primary screen, cell-based, SK-MEL-5, luciferase, single point; hit rate 0.75% among 300,000; AID 588334, 2011; activation, % at 12.5 µM; SK-MEL-5 TRPM1-promoter luciferase, 24 h; % of positive control, neutral wells = 0;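 active = mean activation of at least 80% with every replicate also reaching 80%; inconclusive = mean reaches 80% but some replicate falls short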;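 also: 0% = neutral control wells and 100% = parthenolide positive control wells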
# * = called active by the depositor; ? = inconclusive; . = no result given.
SMILES,Statin myotox sup,esBAF inh,Rtt109 Vps75,Wnt act,MITF act
O=C(Nc1ccccc1)Nc1ccccn1,-7,45*,-3,.,74
Cc1nc(-c2ccc3c(c2)OCCCO3)cs1,.,.,-9,-2,63
C[C@@H]1CN([C@@H](C)CO)C(=O)c2cc(NC(=O)Cc3ccccc3)ccc2O[C@@H](C)CCCCO[C@@H]1CN(C)C(=O)Nc1cccc2ccccc12,32,0,.,.,.
CCOc1ccccc1CN1CCC(CO)(CCOc2ccccc2)CC1,.,.,.,-3,5
CC(=O)NC(CSC(CC(=O)c1ccco1)c1ccc(C)cc1)C(=O)O (stereo not given),5,43*,-64,9,39
CC(=O)c1cc(C(=O)Nc2ccc3ccccc3c2)c(C)o1,8,-3,19,-1,-14
C[C@@H]1CN([C@H](C)CO)C(=O)Cc2cc(NC(=O)Nc3cccc4ccccc34)ccc2O[C@H]1CN(C)Cc1ccncc1,41,3,.,.,.
COc1ccc(NC(=O)N(C)C[C@@H]2Oc3c(NS(=O)(=O)c4ccc(Cl)cc4)cccc3C(=O)N([C@@H](C)CO)C[C@@H]2C)cc1,-10,4,.,.,.
CCCCn1nc2cc(C(=O)N[C@H](C)C3CCCCC3)ccc2c1OCC,-6,14,-2,-7,3
Oc1ccc(-c2cn3c(n2)SCC3)cc1,97*,2,2,.,19
C/C(=N/OC(=O)CC(C)C)c1cc(-c2ccc(Cl)cc2)no1,.,.,-7,7,86*
CCCN1C[C@H](C)[C@@H](OC)CN(C)C(=O)c2ccc(NC(=O)c3ccc(F)cc3)cc2OC[C@@H]1C,2,5,.,.,.
CCc1sc(C(=O)N2CCc3ccccc32)cc1C,.,.,-1,39*,64
Cc1c(C(=O)N2CCC[C@H]2CO)oc2c(F)cccc12,2,24,57*,22,.
COc1ccc([C@@H]2CC(=O)c3c(O)cc(O)cc3O2)cc1O,4,54*,1,40*,47
CCc1ccc(CN(C(=O)c2cc3ccccc3oc2=O)C2CCS(=O)(=O)C2)cc1 (stereo not given),1,86*,2,.,.
COc1ccc(Cl)cc1NC(=O)CC(C)=O,92*,-6,8,-1,.
c1ccc(C2Oc3ccccc3C3CC(c4cccs4)=NN32)cc1 (stereo not given),14,85*,-5,38*,8
COc1ccc(NC(=O)N(C)C[C@H]2OCCCC[C@H](C)Oc3ccc(NS(=O)(=O)c4c(C)noc4C)cc3C(=O)N([C@H](C)CO)C[C@@H]2C)cc1,-49,4,.,.,.
CCn1c(CCNC(=O)c2cccs2)nnc1SCC(=O)Nc1cccc(Cl)c1,.,.,6,-3,.
CC(=O)Nc1ccc(NC(=O)c2cc(-c3ccc(F)cc3C)n[nH]2)cc1,-8,61*,.,13,.
COc1cc(C)ccc1OCc1cc(C(=O)NCCN2CCOCC2)no1,4,63*,5,26,107*
Brc1ccc(-c2cn3c(n2)SCC3)cc1,-6,58*,-12,42*,66
C[C@H]1CN([C@@H](C)CO)C(=O)c2cccc(NS(=O)(=O)c3ccc(Cl)cc3)c2O[C@@H]1CN(C)S(=O)(=O)c1cn(C)cn1,.,-8,.,.,.
Cc1ccc(N=c2c([N+](=O)[O-])nn(-c3ccccc3)n2O)c(C)c1,20,67*,-4,-3,21
SMILES,Statin myotox sup,esBAF inh,Rtt109 Vps75,Wnt act,MITF act
Cc1cc(C)cc(NC(=O)CSc2nccn2Cc2ccco2)c1,-1,19,10,-1,12
Cc1ccc(NC(=O)CSc2nnc3ccccn23)c(Cl)c1,2,66*,.,1,.
CC(C)(C)C(=O)N1CCN(c2ccc(NC(=O)c3ccc([N+](=O)[O-])o3)cc2)CC1,133*,-28,3,-12,-81
COc1cc(S(=O)(=O)N(Cc2ccccc2)Cc2ccccn2)ccc1-n1cnnn1,0,7,-4,-8,7
CS(=O)(=O)N(CC(=O)NN=C1CCCCCC1)c1ccc(Oc2ccccc2)cc1,0,-8,2,-4,0
CCCC(=O)Nc1ccc2c(c1)C(=O)N(C)C[C@H](OC)[C@H](C)CN(C(=O)c1ccccn1)[C@@H](C)CO2,-15,4,.,.,.
Nc1nc(NCc2c(F)cccc2Cl)nn1-c1ccccc1,101*,15,-4,-3,24
O=C(CCCCCCCC(=O)c1ccccc1)c1ccccc1,.,4,-1,-4,2
CN(C)C(/C=C/Nc1ccc(Br)cc1)=C(C#N)C#N,.,.,-4,2,-19
CCC(=O)Nc1ccc2c(c1)C(=O)N(C)C[C@H](OC)[C@H](C)CN(C(=O)CN1CCOCC1)[C@@H](C)CO2,10,-2,.,.,.
CC1(C)CC(=O)c2c(O)cc(OCc3ccc(Br)cc3)cc2O1,-39,67*,3,-1,87*

# From PubChem BioAssay
